Measured values: the supplement of paper PMC10849652
Of roughly 7,900 targets only a part is listed; those with a hit were picked by preference. About 0.6% of all pairs of compound and target were hits.

Key:
Test in all cases: log2 fold change, soluble protein after heating vs DMSO (PISA); higher = thermal stabilisation; K562 cells, 10 uM, 30 min; active = over 0.2 and 3.5 SD of the protein, either way, in both replicates (recomputed)
[1] = compound: NC(=O)Nc1cc(-c2cccc(F)c2)sc1C(=O)N[C@H]1CCCNC1
Procedure, shortened: (§1)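 Values are thermal stability changes relative to control samples and are taken from duplicates. They are stated as log2 fold changes. Before quantification by TMTpro 16plex LC-MS/MS with equalised channel sums, K562 cells at 2×10^6 cells/mL were treated with 10 μM compound for 30 min, heated in aliquots for 3 min across 48°C-58°C, pooled, extracted in PBS with 0.5% NP-40 at 4°C, and centrifuged at 21,000xg for 90 min to give the soluble supernatant.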

[2] = compound: NC(=O)c1cnc(N[C@@H]2CCCC[C@@H]2N)nc1Nc1cccc(-n2nccn2)c1
Procedure, shortened: as §1

[3] = compound: NC1(c2ccc(-c3nc4ccn5c(=O)[nH]nc5c4cc3-c3ccccc3)cc2)CCC1
Procedure, shortened: as §1

[4] = compound: NCC(=O)Nc1ccc(-n2nc(C(F)(F)F)cc2-c2ccc3c(ccc4ccccc43)c2)cc1
Procedure, shortened: as §1

[5] = compound: Nc1ccccc1NC(=O)c1ccc(CNC(=O)OCc2cccnc2)cc1 [entinostat]
Procedure, shortened: as §1

[6] = compound: O=C(CCCCCCC(=O)Nc1ccccc1)NO [vorinostat]
Procedure, shortened: as §1

[7] = compound: O=C(CCCCCCNC(=O)c1cnc(N(c2ccccc2)c2ccccc2Cl)nc1)NO [citarinostat]
Procedure, shortened: as §1

[8] = compound: O=C(O)c1ccc2c(c1)nc(Nc1cccc(Cl)c1)c1ccncc12 [silmitasertib]
Procedure, shortened: as §1

[9] = compound: O=C1NC(=O)C(c2cnc3ccccn23)=C1c1cn2c3c(cc(F)cc13)CN(C(=O)N1CCCCC1)CC2
Procedure, shortened: as §1

[10] = compound: c1cc(OCCN2CCCCC2)cc(-c2n[nH]c3ccc(-c4nnc[nH]4)cc23)c1
Procedure, shortened: as §1

Measured: log2 fold change

HMGCR isoform 3 (UniProt P04035)
Sequence of UniProt P04035 (P04035 whole entry, looked up): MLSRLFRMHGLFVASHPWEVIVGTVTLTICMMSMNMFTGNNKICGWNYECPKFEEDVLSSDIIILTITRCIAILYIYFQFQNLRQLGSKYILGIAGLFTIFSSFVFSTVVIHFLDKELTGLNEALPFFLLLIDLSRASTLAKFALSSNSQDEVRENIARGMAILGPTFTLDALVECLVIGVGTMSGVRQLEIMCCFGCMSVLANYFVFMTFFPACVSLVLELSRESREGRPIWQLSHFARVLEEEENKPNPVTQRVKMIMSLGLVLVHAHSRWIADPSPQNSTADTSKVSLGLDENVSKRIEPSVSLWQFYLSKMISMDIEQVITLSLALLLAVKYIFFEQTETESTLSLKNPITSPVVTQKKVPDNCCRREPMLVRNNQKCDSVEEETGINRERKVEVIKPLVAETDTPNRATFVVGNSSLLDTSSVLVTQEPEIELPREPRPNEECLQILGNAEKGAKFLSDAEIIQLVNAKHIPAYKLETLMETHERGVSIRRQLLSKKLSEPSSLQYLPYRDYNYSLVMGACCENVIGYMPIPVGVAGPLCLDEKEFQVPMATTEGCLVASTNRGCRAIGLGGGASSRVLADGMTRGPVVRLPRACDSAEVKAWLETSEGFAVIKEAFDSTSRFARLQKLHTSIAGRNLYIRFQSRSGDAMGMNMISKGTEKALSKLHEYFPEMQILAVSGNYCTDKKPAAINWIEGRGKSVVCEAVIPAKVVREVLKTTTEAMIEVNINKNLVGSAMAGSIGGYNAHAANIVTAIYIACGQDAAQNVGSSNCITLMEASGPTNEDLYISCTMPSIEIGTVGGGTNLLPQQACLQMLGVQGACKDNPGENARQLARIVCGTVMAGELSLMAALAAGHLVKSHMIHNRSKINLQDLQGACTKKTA
inactive: [1] 0.184 | [2] -0.115 | [3] 0.048 | [4] -0.022 | [5] 0.082 | [6] -0.019 | [7] -0.175 | [8] -0.08 | [9] 0.15 | [10] 0.081

HMOX2 (UniProt P30519)
inactive: [1] -0.022 | [2] -0.028 | [3] -0.094 | [4] -0.026 | [5] 0.018 | [6] 0.029 | [7] 0.023 | [8] 0 | [9] 0.013 | [10] -0.03

GEMIN5 (UniProt Q8TEQ6)
inactive: [1] -0.011 | [2] -0.018 | [3] -0.133 | [4] -0.015 | [5] 0.029 | [6] -0.046 | [7] -0.065 | [8] 0.009 | [9] -0.057 | [10] -0.034

GPX4 (UniProt P36969)
active: [7] -0.391
inactive: [1] -0.006 | [2] 0.079 | [3] -0.052 | [4] 0.032 | [5] -0.107 | [6] -0.082 | [8] 0.004 | [9] -0.006 | [10] -0.049

HAT1 (UniProt O14929)
Sequence of UniProt O14929 (O14929 whole entry, looked up): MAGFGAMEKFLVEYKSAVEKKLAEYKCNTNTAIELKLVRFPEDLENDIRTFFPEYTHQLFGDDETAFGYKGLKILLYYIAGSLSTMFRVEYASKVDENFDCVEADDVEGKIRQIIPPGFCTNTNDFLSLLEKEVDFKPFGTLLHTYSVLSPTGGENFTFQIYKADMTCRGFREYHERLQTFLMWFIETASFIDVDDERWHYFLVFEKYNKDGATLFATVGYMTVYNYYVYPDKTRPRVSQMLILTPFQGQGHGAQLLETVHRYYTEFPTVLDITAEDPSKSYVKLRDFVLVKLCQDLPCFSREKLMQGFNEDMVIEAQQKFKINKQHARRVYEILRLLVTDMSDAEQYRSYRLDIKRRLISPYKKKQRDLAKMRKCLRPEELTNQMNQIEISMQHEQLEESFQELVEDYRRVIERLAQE
inactive: [1] 0.002 | [2] 0.006 | [3] -0.076 | [4] 0.01 | [5] 0.053 | [6] 0.001 | [7] 0.071 | [8] 0.052 | [9] -0.055 | [10] -0.016

GAGE12F (UniProt P0CL80)
Sequence of UniProt P0CL80 (P0CL80 whole entry, looked up): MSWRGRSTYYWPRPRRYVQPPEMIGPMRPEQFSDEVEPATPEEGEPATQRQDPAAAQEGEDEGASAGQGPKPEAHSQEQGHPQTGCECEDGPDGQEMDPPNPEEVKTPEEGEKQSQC
inactive: [1] 0.029 | [2] -0.013 | [3] 0.083 | [4] -0.059 | [5] 0.031 | [6] 0.024 | [7] 0 | [8] 0.01 | [9] 0.021 | [10] -0.08

GSTM4 (UniProt Q03013)
Sequence of UniProt Q03013 (Q03013 whole entry, looked up): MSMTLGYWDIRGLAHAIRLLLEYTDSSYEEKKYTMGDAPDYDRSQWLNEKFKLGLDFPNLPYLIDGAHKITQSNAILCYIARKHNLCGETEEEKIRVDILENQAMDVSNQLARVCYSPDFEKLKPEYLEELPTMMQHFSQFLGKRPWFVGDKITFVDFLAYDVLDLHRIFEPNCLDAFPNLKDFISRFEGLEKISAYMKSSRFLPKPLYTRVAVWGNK
inactive: [1] -0.071 | [2] -0.046 | [3] -0.121 | [4] 0.023 | [5] -0.068 | [6] -0.013 | [7] -0.079 | [8] 0.137 | [9] 0.151 | [10] 0.199

GNL3 (UniProt Q9BVP2)
inactive: [1] 0.08 | [2] -0.061 | [3] -0.098 | [4] -0.088 | [5] -0.069 | [6] -0.131 | [7] 0.134 | [8] -0.066 | [9] -0.027 | [10] 0.041

GYG1 (UniProt P46976)
Sequence of UniProt P46976 (P46976 whole entry, looked up): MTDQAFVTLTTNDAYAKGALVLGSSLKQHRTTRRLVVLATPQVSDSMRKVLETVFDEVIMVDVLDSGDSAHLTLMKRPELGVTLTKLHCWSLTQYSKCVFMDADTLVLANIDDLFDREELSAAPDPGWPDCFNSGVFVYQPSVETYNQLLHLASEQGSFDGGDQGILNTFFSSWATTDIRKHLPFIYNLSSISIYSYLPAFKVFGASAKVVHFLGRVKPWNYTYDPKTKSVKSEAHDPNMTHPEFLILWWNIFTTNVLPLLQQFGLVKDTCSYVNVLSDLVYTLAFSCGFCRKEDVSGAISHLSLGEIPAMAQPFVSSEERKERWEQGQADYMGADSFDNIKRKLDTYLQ
inactive: [1] 0.012 | [2] -0.017 | [3] 0.075 | [4] 0.134 | [5] -0.019 | [6] -0.056 | [7] -0.011 | [8] 0.049 | [9] 0.037 | [10] -0.057

HOMER1 (UniProt Q86YM7)
Sequence of UniProt Q86YM7 (Q86YM7 whole entry, looked up): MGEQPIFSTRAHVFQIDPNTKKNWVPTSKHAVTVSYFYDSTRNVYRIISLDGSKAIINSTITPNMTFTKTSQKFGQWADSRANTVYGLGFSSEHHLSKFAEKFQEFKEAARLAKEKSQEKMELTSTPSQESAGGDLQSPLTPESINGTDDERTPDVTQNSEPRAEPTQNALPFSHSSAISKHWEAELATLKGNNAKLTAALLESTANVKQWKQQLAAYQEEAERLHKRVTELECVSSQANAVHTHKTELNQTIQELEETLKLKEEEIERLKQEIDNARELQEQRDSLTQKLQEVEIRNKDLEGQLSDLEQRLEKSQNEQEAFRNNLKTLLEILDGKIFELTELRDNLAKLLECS
inactive: [1] 0.058 | [2] 0.007 | [3] -0.014 | [4] 0.032 | [5] 0.049 | [6] 0.059 | [7] 0.013 | [8] 0.119 | [9] 0.013 | [10] 0.024

FUBP3 (UniProt Q96I24)
Sequence of UniProt Q96I24 (Q96I24 whole entry, looked up): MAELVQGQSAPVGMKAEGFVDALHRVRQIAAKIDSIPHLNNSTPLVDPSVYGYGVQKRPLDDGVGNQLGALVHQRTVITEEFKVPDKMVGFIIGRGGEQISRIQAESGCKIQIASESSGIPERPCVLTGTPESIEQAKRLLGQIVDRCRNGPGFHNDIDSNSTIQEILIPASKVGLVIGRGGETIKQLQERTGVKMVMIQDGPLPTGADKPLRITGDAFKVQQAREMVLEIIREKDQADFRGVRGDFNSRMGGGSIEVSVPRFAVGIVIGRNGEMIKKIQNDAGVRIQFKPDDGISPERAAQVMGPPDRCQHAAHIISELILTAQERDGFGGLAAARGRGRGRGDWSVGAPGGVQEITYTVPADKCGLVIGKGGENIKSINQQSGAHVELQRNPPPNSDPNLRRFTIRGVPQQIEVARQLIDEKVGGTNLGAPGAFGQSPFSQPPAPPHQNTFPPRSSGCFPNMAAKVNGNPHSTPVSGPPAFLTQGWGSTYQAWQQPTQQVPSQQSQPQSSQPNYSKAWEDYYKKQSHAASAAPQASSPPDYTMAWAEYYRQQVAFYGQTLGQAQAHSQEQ
inactive: [1] -0.023 | [2] 0.024 | [3] -0.048 | [4] -0.011 | [5] 0.003 | [6] 0.062 | [7] -0.005 | [8] 0.045 | [9] 0.186 | [10] 0.006

GLS isoform 3 (UniProt O94925)
inactive: [1] -0.133 | [2] 0.154 | [3] -0.285 | [4] 0.01 | [5] -0.017 | [6] 0.019 | [7] 0.169 | [8] 0 | [9] -0.24 | [10] 0.071

GGT7 (UniProt Q9UJ14)
Sequence of UniProt Q9UJ14 (Q9UJ14 whole entry, looked up): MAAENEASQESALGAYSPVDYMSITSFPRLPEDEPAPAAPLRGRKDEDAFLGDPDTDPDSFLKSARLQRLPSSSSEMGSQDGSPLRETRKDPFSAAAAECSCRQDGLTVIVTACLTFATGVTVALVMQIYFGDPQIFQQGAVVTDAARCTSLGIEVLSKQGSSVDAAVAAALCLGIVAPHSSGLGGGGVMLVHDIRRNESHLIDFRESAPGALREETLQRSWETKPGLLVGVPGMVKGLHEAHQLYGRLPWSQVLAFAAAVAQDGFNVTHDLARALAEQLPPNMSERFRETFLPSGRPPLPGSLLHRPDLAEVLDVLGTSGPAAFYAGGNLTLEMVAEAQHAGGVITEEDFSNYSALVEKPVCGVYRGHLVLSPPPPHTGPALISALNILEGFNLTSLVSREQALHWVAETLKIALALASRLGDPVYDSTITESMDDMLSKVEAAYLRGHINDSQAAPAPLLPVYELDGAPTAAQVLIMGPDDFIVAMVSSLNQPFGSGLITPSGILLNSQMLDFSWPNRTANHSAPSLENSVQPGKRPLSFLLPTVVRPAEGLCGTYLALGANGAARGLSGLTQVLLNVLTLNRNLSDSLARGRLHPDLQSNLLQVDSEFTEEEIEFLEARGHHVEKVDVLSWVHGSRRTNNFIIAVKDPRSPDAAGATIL
inactive: [1] -0.034 | [2] 0.04 | [3] -0.076 | [5] -0.081 | [6] 0.062 | [7] 0.058 | [8] -0.009 | [9] -0.061 | [10] 0.002
active: [4] 0.288

HNRNPF (UniProt P52597)
inactive: [1] -0.015 | [2] 0.014 | [3] -0.11 | [4] -0.027 | [5] 0.137 | [6] 0.154 | [7] 0.07 | [8] 0.074 | [9] -0.104 | [10] -0.048

HIC2 (UniProt Q96JB3)
inactive: [1] -0.071 | [2] -0.06 | [3] 0.016 | [4] 0.101 | [5] -0.027 | [6] -0.027 | [7] -0.019 | [8] 0.098 | [9] 0.121 | [10] -0.233

HNRNPUL2 (UniProt Q1KMD3)
inactive: [1] -0.04 | [2] 0.02 | [3] 0.153 | [4] 0.017 | [5] -0.026 | [6] -0.004 | [7] -0.077 | [8] 0.046 | [9] 0.15 | [10] -0.104

HAX1 (UniProt O00165)
Sequence of UniProt O00165 (O00165 whole entry, looked up): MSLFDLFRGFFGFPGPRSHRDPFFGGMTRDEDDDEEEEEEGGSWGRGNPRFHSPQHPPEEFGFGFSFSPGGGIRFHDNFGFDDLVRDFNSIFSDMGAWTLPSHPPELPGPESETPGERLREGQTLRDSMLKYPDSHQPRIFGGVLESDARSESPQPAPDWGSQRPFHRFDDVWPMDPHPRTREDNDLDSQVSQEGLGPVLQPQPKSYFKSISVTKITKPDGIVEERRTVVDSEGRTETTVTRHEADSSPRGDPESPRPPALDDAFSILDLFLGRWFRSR
inactive: [1] -0.106 | [2] -0.165 | [3] -0.174 | [4] -0.06 | [5] 0.021 | [6] 0.115 | [7] -0.019 | [8] -0.032 | [9] 0.036 | [10] -0.074

HRC (UniProt P23327)
inactive: [1] -0.161 | [2] 0.005 | [3] -0.02 | [4] -0.056 | [5] -0.114 | [6] -0.128 | [7] -0.011 | [8] 0.013 | [9] 0.023 | [10] -0.026

FRA10AC1 isoform 3 (UniProt Q70Z53)
inactive: [1] -0.069 | [2] 0.114 | [3] -0.121 | [4] -0.077 | [5] 0.019 | [6] 0.065 | [7] 0.08 | [8] 0.129 | [9] -0.091 | [10] -0.232

HBQ1 (UniProt P09105)
inactive: [1] 0.058 | [2] -0.048 | [3] -0.043 | [4] 0.006 | [5] 0.014 | [6] -0.05 | [7] 0.032 | [8] -0.047 | [9] -0.119 | [10] 0.021

FNTA (UniProt P49354)
inactive: [1] 0.009 | [2] 0.061 | [3] 0.028 | [4] 0 | [5] -0.02 | [6] 0.004 | [7] -0.02 | [8] 0.016 | [9] -0.001
active: [10] 0.696

FKBP3 (UniProt Q00688)
inactive: [1] 0.042 | [2] 0.019 | [3] 0.02 | [4] 0.037 | [5] 0.016 | [6] 0.007 | [7] 0.009 | [8] -0.034 | [9] -0.02 | [10] 0.054

GABARAPL2 (UniProt P60520)
inactive: [1] -0.036 | [2] -0.088 | [3] -0.145 | [4] -0.079 | [5] -0.011 | [6] 0.063 | [7] 0.041 | [8] -0.049 | [9] -0.048 | [10] 0.015

GLYR1 (UniProt Q49A26)
Sequence of UniProt Q49A26 (Q49A26 whole entry, looked up): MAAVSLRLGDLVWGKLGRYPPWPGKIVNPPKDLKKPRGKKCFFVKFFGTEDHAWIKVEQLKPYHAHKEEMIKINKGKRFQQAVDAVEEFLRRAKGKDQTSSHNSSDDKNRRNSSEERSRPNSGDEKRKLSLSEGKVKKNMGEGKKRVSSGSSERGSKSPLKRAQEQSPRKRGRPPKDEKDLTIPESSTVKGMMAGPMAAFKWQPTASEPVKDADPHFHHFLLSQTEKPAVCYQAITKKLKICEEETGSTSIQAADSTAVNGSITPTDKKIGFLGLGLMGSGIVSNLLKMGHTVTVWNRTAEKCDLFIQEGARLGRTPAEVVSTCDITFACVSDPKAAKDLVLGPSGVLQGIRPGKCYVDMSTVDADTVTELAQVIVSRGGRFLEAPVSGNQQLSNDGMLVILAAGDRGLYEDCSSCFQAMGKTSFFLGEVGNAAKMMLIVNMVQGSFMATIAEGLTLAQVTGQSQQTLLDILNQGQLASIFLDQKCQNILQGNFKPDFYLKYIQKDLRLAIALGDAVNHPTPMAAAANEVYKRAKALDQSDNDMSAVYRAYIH
inactive: [1] -0.023 | [2] 0.034 | [3] -0.032 | [4] 0.112 | [5] -0.049 | [6] 0.027 | [7] 0.011 | [8] -0.015 | [9] -0.009 | [10] -0.135

IDI1 isoform 2 (UniProt Q13907)
inactive: [1] -0.062 | [2] 0.01 | [3] -0.038 | [4] 0.024 | [5] -0.03 | [6] 0.008 | [7] -0.017 | [8] 0.078 | [9] -0.066 | [10] 0.035

FANCI (UniProt Q9NVI1)
active: [3] -0.281
inactive: [1] 0.139 | [2] -0.069 | [4] -0.08 | [5] 0.083 | [6] 0.112 | [7] 0.099 | [8] -0.089 | [9] 0.033 | [10] -0.045

HIP1 (UniProt O00291)
inactive: [1] -0.038 | [2] 0.035 | [3] 0.032 | [4] 0.038 | [5] -0.061 | [6] -0.013 | [7] 0.072 | [8] -0.123 | [9] -0.146 | [10] 0.06

HDDC2 (UniProt Q7Z4H3)
Sequence of UniProt Q7Z4H3 (Q7Z4H3 whole entry, looked up): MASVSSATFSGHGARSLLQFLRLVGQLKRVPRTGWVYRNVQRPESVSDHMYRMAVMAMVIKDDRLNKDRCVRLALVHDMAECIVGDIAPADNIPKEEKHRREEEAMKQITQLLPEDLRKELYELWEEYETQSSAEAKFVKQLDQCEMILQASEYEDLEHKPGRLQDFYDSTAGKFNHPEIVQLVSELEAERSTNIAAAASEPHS
inactive: [1] -0.013 | [2] 0.111 | [3] -0.005 | [4] 0.032 | [5] -0.03 | [6] -0.036 | [7] 0.032 | [8] -0.032 | [9] 0.029 | [10] -0.041

HTATIP2 isoform 3 (UniProt Q9BUP3)
Sequence of UniProt Q9BUP3 (Q9BUP3 whole entry, looked up): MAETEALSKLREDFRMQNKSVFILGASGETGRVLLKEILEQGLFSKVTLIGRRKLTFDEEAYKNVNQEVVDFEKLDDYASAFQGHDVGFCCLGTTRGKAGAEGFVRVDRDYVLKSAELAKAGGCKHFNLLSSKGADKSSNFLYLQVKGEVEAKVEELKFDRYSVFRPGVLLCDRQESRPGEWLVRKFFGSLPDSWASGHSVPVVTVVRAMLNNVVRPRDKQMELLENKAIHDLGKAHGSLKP
inactive: [1] -0.047 | [2] 0.036 | [3] -0.07 | [4] -0.037 | [5] -0.006 | [6] 0.038 | [7] 0.05 | [8] 0.01 | [9] -0.066 | [10] -0.045

GLRX3 (UniProt O76003)
inactive: [1] 0 | [2] -0.057 | [3] -0.066 | [4] -0.042 | [5] 0.022 | [6] -0.013 | [7] 0.014 | [8] 0.034 | [9] -0.094 | [10] -0.024
